Assay results published in PubChem BioAssay (NCATS).
Records with an inconclusive call do not appear. Where a call stands in place of a potency, no number is given. Unmarked numbers belong to inactive results. Calls of active or inactive are those of the source. The call rests on the fitted dose curve; in most records, active means well fitted inhibition curve with a large enough effect; inconclusive means small, poorly fitted or top-dose-only effect; inactive means no such curve, though single readings can be large or run the other way. *1 amine or outer side, *2 acyl side, *3 side chain or, on linkers, in order; H or OH if unused. Where a SMILES comes first, the peptide text is derived from it. [ ]: non-standard residue; d: D form. X4 = CC(C)=CCc1cc(C(O)C(N[*:1])C(=O)[*:2])ccc1O

What was measured:
[1] = test system: Zika virus NS2B-NS3 protease (unlinked complex); test: Primary screen GU Rhodamine qHTS for Zika virus inhibitors: Unlinked NS2B-NS3 protease assay (AID 1347159); further: nearly all actives have a fitted effect of over 60% in size
How it was run: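 Noncovalent NS2B hydrophilic domain–NS3 protease domain complex (25 nM) preincubated 15 min at room temperature with compounds (up to 114 microM) in 10 mM Tris-HCl pH 8.0, 0.01% Tween 20; 1.5 microM Rhodamine110 substrate added, fluorescence change over 15 min fitted to Hill equation.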

[2] = test system: Zika virus NS2B-NS3 protease (linked construct); test: Primary screen NINDS Rhodamine qHTS for Zika virus inhibitors (AID 1347160); further: nearly all actives have a fitted effect of over 55% in size
How it was run: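 Purified linked NS2B-NS3 protease (NS2B hydrophilic domain joined to NS3 protease by flexible linker), 25 nM in 10 mM Tris-HCl pH 8.0, 0.01% Tween 20. Compounds titrated, 15 min preincubation at room temperature; 1.5 microM Rhodamine110 substrate, FITC fluorescence change over 15 min.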

Structure (SMILES)	Potency [1]	Potency [2]	activity change, negative = inhibition [1]	outcome [2]
CC1CCC2(C(=O)O)CCC3(C)C(=CCC4C5(C)CCC(OC(=O)/C=C/c6ccccc6)C(C)(C)C5CCC43C)C2C1C (stereo not drawn)	inactive	inactive	–	–
CC1=C(CCC(C)CC(=O)O)[C@@]2(C)CCCC(C)(C)C2CC1=O (stereo partly drawn)	inactive	inactive	–	–
CC1OC(OC2C(C)OC(OC3C(OC(=O)C45CCC(C)(C)CC4C4=CCC6C7(C)CCC(OC8OC(C(=O)O)C(O)C(O)C8OC8OC(CO)C(O)C(OC9OC(C)C(O)C(O)C9O)C8O)C(C)(CO)C7CCC6(C)C4(C)CC5)OC(CO)C(O)C3O)C(O)C2O)C(O)C(O)C1O (stereo not drawn)	–	–	1.27% [at 19.1 µM]	inactive [at 10.7 µM]
C/C1=C\C[C@]2(C)C(=O)C(O)=C([C@H](C)CO)[C@H]2C/C=C(\C)[C@@H](O)CC/C(C)=C/CC1	inactive	inactive	–	–
COC(=O)c1c(C)cc(OC(=O)c2c(C)cc(OC)cc2OC)cc1O[C@@H]1O[C@H](CO)[C@@H](O)[C@H](O)[C@H]1O	inactive	inactive	–	–
CCN(CC)CCN(Cc1ccc(-c2ccc(C(F)(F)F)cc2)cc1)C(=O)Cn1c(SCc2ccc(F)cc2)nc(=O)c2c1CCC2	inactive	inactive	–	–
CCC(C)C(=O)OC1CC(C)C=C2C=CC(C)C(CCC(O)CC(O)CC(=O)O)C21 (stereo not drawn)	inactive	inactive	–	–
CC1CCC2C(C)(C)[C@@H](O)CC[C@]2(C)C12Cc1c(O)cc3c(c1O2)CN(C(CCC(=O)O)C(=O)O)C3=O (stereo partly drawn)	inactive	inactive	–	–
CC(C)=CCc1cc(C(O)C2NC(=O)CNC(=O)C(Cc3c[nH]c4ccccc34)NC(=O)C3CCCN3C(=O)CNC(=O)C(C(C)C)NC(=O)CNC2=O)ccc1O (stereo not drawn) (cyclo(G[X4]GVGPW); configuration not given here)	inactive	inactive	–	–
